From PubChem BioAssay
Activity calls are given as the source filed them.

Key:
[1] = system: PRMT1 (protein arginine N-methyltransferase 1); assay: small molecules binding arginine methyltransferase PRMT1 – biochemical, small-molecule microarray, 635 nm fluorescence, primary screen (AID 1088); details: higher = more signal;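 also: binding of Prmt1 protein to compounds spotted on small-molecule microarray slides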
[2] = growth effects on S. cerevisiae YJM789 – YJM789 clinical isolate, OD600, 24 h, basal, primary screen (AID 1089); details: higher = more signal, called active from +8 up or from −8 down;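 also: growth of clinical yeast isolate S. cerevisiae YJM 789 seeded 1000 cells per well; test concentration not given here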
[3] = S. pombe growth modifiers, basal conditions – strain 972, OD600, 24 h, no modulator, primary screen (AID 1090);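 also: basal condition with compound alone and no growth modifier present; test concentration not given here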; details: S. pombe 972 growth, higher = more signal, called active from +8 up or from −8 down
[4] = budding yeast growth modifiers under rapamycin – strain BY4716, OD600, 96 h, primary screen (AID 1091); also: test concentration not given here; details: S. cerevisiae BY4716 + rapamycin, higher = more signal, called active from +8 up or from −8 down
[5] = target: Torsin-1A-interacting protein 2 (Homo sapiens) (UniProt Q8NFQ8); assay: small molecules binding lysate-expressed LULL1 – cell lysate, human LULL1 lysate, 635/667 nm fluorescence, primary screen (AID 1092); details: small-molecule microarray, hLULL1 lysate binding, 635 nm fluorescence; higher = more signal;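 also: probe is lysate of COS7 cells overexpressing human LULL1; score merges per-feature 667 nm fluorescence with signal-to-noise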
Torsin-1A-interacting protein 2 (Homo sapiens), sequence (Q8NFQ8 whole entry, looked up): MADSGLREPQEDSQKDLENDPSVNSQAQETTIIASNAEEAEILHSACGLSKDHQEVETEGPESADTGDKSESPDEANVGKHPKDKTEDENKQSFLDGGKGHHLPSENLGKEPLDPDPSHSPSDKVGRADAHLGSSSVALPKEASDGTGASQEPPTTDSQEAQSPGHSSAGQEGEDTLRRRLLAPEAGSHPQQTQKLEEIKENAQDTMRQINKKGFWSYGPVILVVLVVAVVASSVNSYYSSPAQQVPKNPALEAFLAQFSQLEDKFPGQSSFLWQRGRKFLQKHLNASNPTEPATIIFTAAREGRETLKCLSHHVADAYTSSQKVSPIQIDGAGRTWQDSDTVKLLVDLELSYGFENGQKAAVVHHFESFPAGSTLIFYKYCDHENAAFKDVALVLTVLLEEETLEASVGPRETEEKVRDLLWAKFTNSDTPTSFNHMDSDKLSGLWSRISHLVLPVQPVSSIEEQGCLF

[6] = optical density change of DRC41 E. coli – strain DRC41, OD650, 24 h, E. coli filamentation project, primary screen (AID 1093);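 also: MC1000 strain lacking acrAB efflux and sulA so SOS filamentation is blocked; test concentration not given here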; details: E. coli DRC41 growth, higher = more signal, called active from +8 up or from −8 down
[7] = probe aLefty2 binding to arrayed compounds – biochemical, biotinylated probe, 635/667 nm fluorescence, primary screen (AID 1094); details: small-molecule microarray, higher = more signal;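 also: score merges spot fluorescence near 667 nm with spot signal-to-noise ratio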
[8] = system: Noggin (protein binding on small-molecule microarray); assay: small molecules binding Noggin protein – biochemical, 635/667 nm fluorescence, primary screen (AID 1095); details: 635 nm fluorescence, higher = more signal;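 also: score merges 667 nm feature fluorescence with signal to noise over triplicate slides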
[9] = target: Neurogenic locus notch homolog protein 3 (Homo sapiens) (UniProt Q9UM47); assay: small molecules binding NOTCH3 protein – biochemical, 635/667 nm fluorescence, primary screen (AID 1096); details: small-molecule microarray, 635 nm fluorescence, higher = more signal
Neurogenic locus notch homolog protein 3 (Homo sapiens), sequence (Q9UM47 whole entry, looked up): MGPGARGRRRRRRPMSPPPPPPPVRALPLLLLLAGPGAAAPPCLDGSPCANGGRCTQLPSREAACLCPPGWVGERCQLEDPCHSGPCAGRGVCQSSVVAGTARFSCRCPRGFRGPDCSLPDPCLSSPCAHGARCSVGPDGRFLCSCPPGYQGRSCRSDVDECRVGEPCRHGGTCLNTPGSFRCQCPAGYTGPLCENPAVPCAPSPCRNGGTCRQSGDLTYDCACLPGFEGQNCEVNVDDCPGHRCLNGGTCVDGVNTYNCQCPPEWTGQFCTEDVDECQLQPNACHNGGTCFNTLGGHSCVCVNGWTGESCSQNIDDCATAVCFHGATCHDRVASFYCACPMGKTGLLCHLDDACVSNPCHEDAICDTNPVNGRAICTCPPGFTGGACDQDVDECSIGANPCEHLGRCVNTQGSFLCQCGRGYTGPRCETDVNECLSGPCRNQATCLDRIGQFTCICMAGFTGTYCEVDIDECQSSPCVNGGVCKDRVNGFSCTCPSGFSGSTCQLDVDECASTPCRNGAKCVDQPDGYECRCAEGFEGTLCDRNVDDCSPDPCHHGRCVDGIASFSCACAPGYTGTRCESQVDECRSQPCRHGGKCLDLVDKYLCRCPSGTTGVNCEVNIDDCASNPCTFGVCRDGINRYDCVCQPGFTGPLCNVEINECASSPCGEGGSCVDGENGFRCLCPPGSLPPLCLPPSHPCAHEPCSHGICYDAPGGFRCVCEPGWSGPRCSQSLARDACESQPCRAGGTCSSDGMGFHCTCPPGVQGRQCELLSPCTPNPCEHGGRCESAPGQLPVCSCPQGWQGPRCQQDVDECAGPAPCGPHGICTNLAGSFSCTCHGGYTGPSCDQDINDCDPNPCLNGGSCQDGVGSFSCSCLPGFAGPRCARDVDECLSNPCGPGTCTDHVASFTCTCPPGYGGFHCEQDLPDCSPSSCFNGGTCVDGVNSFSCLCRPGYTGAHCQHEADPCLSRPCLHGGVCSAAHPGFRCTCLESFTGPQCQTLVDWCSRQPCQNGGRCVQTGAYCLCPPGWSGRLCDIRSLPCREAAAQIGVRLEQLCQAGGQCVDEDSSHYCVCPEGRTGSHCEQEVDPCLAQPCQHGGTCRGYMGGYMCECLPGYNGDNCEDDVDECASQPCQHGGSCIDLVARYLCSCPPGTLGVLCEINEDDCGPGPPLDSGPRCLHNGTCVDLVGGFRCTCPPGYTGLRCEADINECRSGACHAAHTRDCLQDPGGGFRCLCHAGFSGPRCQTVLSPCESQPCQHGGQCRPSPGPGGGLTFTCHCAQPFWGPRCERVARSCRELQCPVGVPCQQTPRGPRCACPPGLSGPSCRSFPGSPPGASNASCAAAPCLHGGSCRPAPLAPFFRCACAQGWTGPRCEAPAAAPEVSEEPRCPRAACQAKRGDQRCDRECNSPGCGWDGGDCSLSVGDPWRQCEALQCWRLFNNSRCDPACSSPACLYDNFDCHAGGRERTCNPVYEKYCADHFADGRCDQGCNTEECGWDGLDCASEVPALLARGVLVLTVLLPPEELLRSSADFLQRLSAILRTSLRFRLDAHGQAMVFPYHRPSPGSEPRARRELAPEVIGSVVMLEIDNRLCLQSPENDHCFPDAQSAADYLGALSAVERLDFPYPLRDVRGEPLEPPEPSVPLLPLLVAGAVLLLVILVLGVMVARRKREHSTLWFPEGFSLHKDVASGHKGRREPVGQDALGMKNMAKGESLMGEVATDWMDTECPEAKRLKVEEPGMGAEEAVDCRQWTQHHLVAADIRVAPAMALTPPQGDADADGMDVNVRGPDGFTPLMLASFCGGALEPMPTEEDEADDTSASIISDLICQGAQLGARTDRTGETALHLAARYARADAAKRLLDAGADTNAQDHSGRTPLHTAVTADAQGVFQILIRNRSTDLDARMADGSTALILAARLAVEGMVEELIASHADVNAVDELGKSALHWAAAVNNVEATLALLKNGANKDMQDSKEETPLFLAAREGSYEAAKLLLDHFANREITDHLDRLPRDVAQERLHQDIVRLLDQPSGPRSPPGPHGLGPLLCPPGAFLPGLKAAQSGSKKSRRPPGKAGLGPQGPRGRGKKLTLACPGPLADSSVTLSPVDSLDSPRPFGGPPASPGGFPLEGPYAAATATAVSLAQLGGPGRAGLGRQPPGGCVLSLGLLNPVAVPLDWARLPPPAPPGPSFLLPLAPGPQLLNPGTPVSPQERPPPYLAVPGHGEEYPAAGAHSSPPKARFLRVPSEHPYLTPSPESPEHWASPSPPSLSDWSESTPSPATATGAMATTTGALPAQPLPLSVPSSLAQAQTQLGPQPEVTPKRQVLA

[10] = probe aEGFR binding to arrayed compounds – biochemical, biotinylated probe, 635/667 nm fluorescence, primary screen (AID 1097); details: small-molecule microarray, higher = more signal;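 also: probe is a biotinylated anti-EGFR antibody binding compounds printed on slides; score combines fluorescence near 667 nm and signal to noise of each spot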

CCCCCC1=C2CNC(C)(C(=O)OC)C=C2C(C)C1=O (stereo not given)
composite z-score [1]: -0.998
z-score [2]: 0.511 (inactive)
z-score [3]: 1.7 (inactive)
z-score [4]: 1.48 (inactive)
composite z-score [5]: 1.14
z-score [6]: -0.67 (inactive)
composite z-score [7]: 0.118
composite z-score [8]: -0.947
composite z-score [9]: -0.426
composite z-score [10]: -0.0581

CCCCCN1CC=CC23O[C@@H]4/C=C\CCCOC(=O)C4[C@H]2C(=O)N(C(C)CO)[C@@H]3C1=O (stereo not given in full)
composite z-score [1]: 1.14
z-score [2]: -0.145 (inactive)
z-score [3]: -1.52 (inactive)
z-score [4]: -0.744 (inactive)
composite z-score [5]: 1.86
z-score [6]: 0.815 (inactive)
composite z-score [7]: -0.125
composite z-score [8]: -1.33
composite z-score [9]: -0.365
composite z-score [10]: -0.213

CCOC(=O)C1=CC[C@@H](c2ccccc2)N(S(=O)(=O)c2ccc(C)cc2)[C@H]1c1ccccc1
composite z-score [1]: 0.0074
z-score [2]: 0.181 (inactive)
z-score [3]: 1.88 (inactive)
z-score [4]: 3.8 (inactive)
composite z-score [5]: 1.74
z-score [6]: -0.794 (inactive)
composite z-score [7]: 0.02
composite z-score [8]: 0.156
composite z-score [9]: 0.505
composite z-score [10]: 0.0515

C=CC[C@H](OC(=O)Nc1ccc(SC)cc1)c1ccc(O)c2ccccc12
composite z-score [1]: 1.54
z-score [2]: -23.9 (active)
z-score [3]: -19.8 (active)
z-score [4]: -1.38 (inactive)
composite z-score [5]: 2.8
z-score [6]: 1.42 (inactive)
composite z-score [7]: -0.112
composite z-score [8]: 1.1
composite z-score [9]: 1.1
composite z-score [10]: -0.128

CCCCCCCCCC(O)C1C=CC2C(=O)N(c3ccccc3)C(=O)C2N1Nc1cc(OC)c(OC)c(OC)c1 (stereo not given)
composite z-score [1]: 0.619
z-score [2]: 1.13 (inactive)
z-score [3]: 0.441 (inactive)
z-score [4]: -0.236 (inactive)
composite z-score [5]: 2.23
z-score [6]: -3.91 (inactive)
composite z-score [7]: -0.163
composite z-score [8]: -0.344
composite z-score [9]: 0.631
composite z-score [10]: -0.0978

CC(C)C(CO)N1C(=O)[C@@H]2C3C(=O)OCCC/C=C\[C@H]3OC23C=CCN(c2ccc4ccccc4c2)C(=O)[C@@H]13 (stereo not given in full)
composite z-score [1]: -0.403
z-score [2]: -0.25 (inactive)
z-score [3]: -1.45 (inactive)
z-score [4]: -0.0641 (inactive)
composite z-score [5]: 1.34
z-score [6]: -0.395 (inactive)
composite z-score [7]: -0.0928
composite z-score [8]: -0.469
composite z-score [9]: 0.121
composite z-score [10]: -0.203

CCOC(=O)C[C@H]1[C@H](OC(=O)Cc2ccc3c(c2)OCO3)[C@@H](NC(=O)C2CCCCC2)c2cc(OCCCO)ccc2N1C(=O)c1ccccc1
composite z-score [1]: 1.05
z-score [2]: 0.193 (inactive)
z-score [3]: -0.432 (inactive)
z-score [4]: 0.36 (inactive)
composite z-score [5]: 0.618
z-score [6]: 2.58 (inactive)
composite z-score [7]: -0.248
composite z-score [8]: 0.0367
composite z-score [9]: 0.255
composite z-score [10]: -0.0452
